This passage reports inhibition results from ChEMBL document CHEMBL3433997, “St. Jude Leishmania screening dataset” (2016).

As usually defined, the inhibition is the relative decrease from the control value, in per cent.

What all share (type): functional
Assay [1] has as its target Solute carrier family 2, facilitated glucose transporter member 1 (Homo sapiens) (UniProt P11166). Kind of assay: ST_JUDE_LEISH: Cytotoxicity at 2uM final concentration against transgenic Leishmania Mexicana promastigotes LmGLUT1 that are glucose transport deficient and complemented with the human glucose transporter GLUT1. Activity is measured by DNA content using SYBR green in vitro.

In assay [2] the target is Hexose transporter 1 (Plasmodium falciparum) (UniProt O97467). The experiment in a line: ST_JUDE_LEISH: Cytotoxicity at 2uM final concentration against transgenic Leishmania Mexicana promastigotes LmPfHT that are glucose transport deficient and complemented with the Plasmodium falciparum hexose transporter. Activity is measured by DNA content using SYBR green in vitro.

The target in assay [3] is Glucose transporter (Leishmania mexicana) (UniProt O61059). The experiment in a line: ST_JUDE_LEISH: Cytotoxicity at 2uM final concentration against transgenic Leishmania Mexicana promastigotes LmGT2 that are glucose transport deficient and complemented with the L. Mexicana glucose transporter 2. Activity is measured by DNA content using SYBR green in vitro.

Sequence of Solute carrier family 2, facilitated glucose transporter member 1 (Homo sapiens) (P11166 whole entry): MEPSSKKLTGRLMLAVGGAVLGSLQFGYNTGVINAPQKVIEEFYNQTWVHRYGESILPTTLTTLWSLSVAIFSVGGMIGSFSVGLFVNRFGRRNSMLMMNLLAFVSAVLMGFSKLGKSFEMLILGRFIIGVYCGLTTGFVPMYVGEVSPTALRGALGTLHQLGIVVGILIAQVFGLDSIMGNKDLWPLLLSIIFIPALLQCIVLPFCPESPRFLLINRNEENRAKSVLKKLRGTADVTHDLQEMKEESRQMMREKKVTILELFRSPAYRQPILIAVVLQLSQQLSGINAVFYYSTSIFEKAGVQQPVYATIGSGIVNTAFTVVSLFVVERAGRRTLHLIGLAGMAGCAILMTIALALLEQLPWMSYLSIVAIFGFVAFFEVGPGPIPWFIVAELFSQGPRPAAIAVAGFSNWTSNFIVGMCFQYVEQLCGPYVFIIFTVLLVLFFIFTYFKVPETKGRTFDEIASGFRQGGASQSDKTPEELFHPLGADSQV

`CC(=O)Nc1[nH]c(-c2ccccc2)nc1C(N)=O`: the inhibition in assay [1] is -1.96%; in assay [2] it was -0.89%; in assay [3], -1.65%.
As for `Cc1cc(NCCC(=O)Nc2ccccc2)nc(NCC2CCCCC2)n1`, the figures for the inhibition in assay [1], in assay [2] and in assay [3] were 5.97%, 3.39% and 3.6%, respectively.
For `CCOc1cc(C(C)C)ccc1C1CCN(CCCCNC(=O)c2ccc(NC(=O)c3ccc(Cl)cc3)cc2)CC1` the same measures were 3.78%, 4.23% and 2.65%.
For `Nc1ccc2c(N)c3ccccc3nc2c1`, in that order: 0.33%, 0.2% and -1.77%.
For `O=c1cc(NCCCNCc2[nH]c3cc(Cl)ccc3c2Cl)[nH]c2ccccc12`, in that order: 5.19%, 3.33% and 4.15%.
For the compound `Cc1cc(N(C)C)nc(Nc2ccc(NS(=O)(=O)c3ccccc3)cc2)n1`, the inhibition in assay [1] was 7.64%; in assay [2], 10.6%; in assay [3], 5.82%.
`CCN(CC)CCCC(C)N=c1cc(C=Cc2ccc([N+](=O)[O-])cc2)[nH]c2ccc(OC)cc12` (stereo unspecified): the inhibition is 2.45% in assay [1], 5.16% in assay [2] and 2.98% in assay [3].
For `CC(C)CCN1CCC(Oc2ccc(NC(=O)c3ccco3)cc2Cl)CC1`, in that order: 7.85%, 9.84% and 5.26%.
For `Nc1c(Cl)cc(C(O)CNCCCCCOCCCc2ccc(O)c3ncccc23)cc1Cl` (stereo unspecified), in that order: 103%, 99.7% and 97.5%.
For `Clc1cccc(C=NN=c2cc[nH]c3ccccc23)c1`, in that order: 1.39%, 2.56% and 2.9%.
Turning to `CC(C)OCCCNC(=O)c1nc(-c2cccc(C(F)(F)F)c2)sc1C(C)C`, the results for the inhibition in assay [1], in assay [2] and in assay [3] were 3.62%, 4.03% and 4.46%, respectively.
For `CNCCNCc1cccc(-c2ccc(-c3nc4cc(C(F)(F)F)ccc4[nH]3)s2)c1` the same measures were 2.35%, 3.82% and 1.39%.
